Assay results as given in publication PMC11024108.

Experiments:
Experiment in all cases: cross-link between two proteins; cross-linking mass spectrometry
Gamma-enolase = Gamma-enolase (UniProt P17183)
[1] = target: Gamma-soluble NSF attachment protein (UniProt Q9CWZ7)
Glutamate receptor 2 = Glutamate receptor 2 (UniProt P23819)
[2] = target: Glyceraldehyde-3-phosphate dehydrogenase (UniProt P16858)
[3] = target: Guanine nucleotide-binding protein G(I)/G(S)/G(O) subunit gamma-5 (UniProt P63218)
[4] = target: Guanine nucleotide-binding protein G(I)/G(S)/G(T) subunit beta-1 (UniProt P62874)
[5] = target: Guanine nucleotide-binding protein subunit beta-4 (UniProt Q9HAV0)
[6] = target: Heat shock cognate 71 kDa protein (UniProt P11142)
[7] = target: Heat shock cognate 71 kDa protein (UniProt P63017)
[8] = target: Hemoglobin subunit beta-1 (UniProt P02088)
Histone H2B type 1-H = Histone H2B type 1-H (UniProt Q93079)
[9] = target: Hyaluronan and proteoglycan link protein 1 (UniProt Q9QUP5)
[10] = target: Insulin-like growth factor 1 receptor (UniProt Q60751)
Intersectin-1 = Intersectin-1 (UniProt Q9Z0R4)
[11] = target: Kinesin heavy chain isoform 5C (UniProt P28738)
Kinesin light chain 2 = Kinesin light chain 2 (UniProt O88448)
[12] = target: Lanosterol 14-alpha demethylase (UniProt Q16850)
[13] = target: Lysocardiolipin acyltransferase 1 (UniProt Q6UWP7)
[14] = target: Limbic system-associated membrane protein (UniProt Q8BLK3)
[15] = target: Melanoma inhibitory activity protein 2 (UniProt Q91ZV0)
[16] = target: Microtubule-associated protein 1A (UniProt Q9QYR6)
[17] = target: Mitochondrial import inner membrane translocase subunit TIM16 (UniProt Q9Y3D7)
[18] = target: Mitochondrial import inner membrane translocase subunit Tim9 (UniProt Q9Y5J7)
[19] = target: Monocarboxylate transporter 1 (UniProt P53985)
Myosin light chain 6B = Myosin light chain 6B (UniProt Q8CI43)
Myosin-14 = Myosin-14 (UniProt Q6URW6)
Myosin-9 = Myosin-9 (UniProt Q8VDD5)
[20] = target: NADPH:adrenodoxin oxidoreductase, mitochondrial (UniProt P22570)
Neurofascin = Neurofascin (UniProt Q810U3)
[21] = target: Neuronal pentraxin receptor (UniProt Q99J85)
[22] = target: Neuronal-specific septin-3 (UniProt Q9Z1S5)
Septin-11 = Septin-11 (UniProt Q8C1B7)
Septin-6 = Septin-6 (UniProt Q9R1T4)
Septin-8 = Septin-8 (UniProt Q8CHH9)
Septin-9 = Septin-9 (UniProt Q80UG5)
[23] = target: Neutral alpha-glucosidase AB (UniProt Q14697)
[24] = target: Non-POU domain-containing octamer-binding protein (UniProt Q99K48)
[25] = target: Non-selective voltage-gated ion channel VDAC2 (UniProt P45880)
[26] = target: Non-selective voltage-gated ion channel VDAC3 (UniProt Q9Y277)
[27] = target: Nucleosome assembly protein 1-like 4 (UniProt Q78ZA7)
[28] = target: Osteopetrosis-associated transmembrane protein 1 (UniProt Q86WC4)
[29] = target: Peptidyl-prolyl cis-trans isomerase B (UniProt P23284)
Peroxiredoxin-2 = Peroxiredoxin-2 (UniProt Q61171)
Peroxiredoxin-4 = Peroxiredoxin-4 (UniProt Q13162)
[30] = target: Peroxisomal bifunctional enzyme (UniProt Q08426)
[31] = target: Phosphoglycerate mutase 1 (UniProt Q9DBJ1)
[32] = target: Plasma membrane calcium-transporting ATPase 4 (UniProt Q6Q477)
[33] = target: Polymerase delta-interacting protein 2 (UniProt Q9Y2S7)
[34] = target: Potassium voltage-gated channel subfamily A member 2 (UniProt P63141)
Prefoldin subunit 5 = Prefoldin subunit 5 (UniProt Q99471)
[35] = target: Prostaglandin E synthase 2 (UniProt Q9H7Z7)
[36] = target: Proteasome activator complex subunit 2 (UniProt P97372)
[37] = target: Proteasome subunit alpha type-6 (UniProt P60900)
[38] = target: Proteasome subunit alpha type-6 (UniProt Q9QUM9)
[39] = target: Proteasome subunit alpha type-7 (UniProt Q9Z2U0)

Chain of Membrane-associated progesterone receptor component 1, O00264 (O00264 whole entry): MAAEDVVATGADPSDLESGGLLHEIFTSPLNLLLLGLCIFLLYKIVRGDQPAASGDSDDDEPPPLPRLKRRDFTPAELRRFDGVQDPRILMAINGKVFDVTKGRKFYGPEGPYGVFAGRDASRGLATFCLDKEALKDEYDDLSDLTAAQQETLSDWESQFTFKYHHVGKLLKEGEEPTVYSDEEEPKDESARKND
Chain of Prefoldin subunit 5 (Q99471 whole entry): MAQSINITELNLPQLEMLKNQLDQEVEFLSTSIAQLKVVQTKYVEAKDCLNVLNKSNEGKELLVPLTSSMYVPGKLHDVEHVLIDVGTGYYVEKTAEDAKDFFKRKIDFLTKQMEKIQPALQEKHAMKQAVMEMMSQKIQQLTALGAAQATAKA
Chain of Neurofascin (Q810U3 whole entry): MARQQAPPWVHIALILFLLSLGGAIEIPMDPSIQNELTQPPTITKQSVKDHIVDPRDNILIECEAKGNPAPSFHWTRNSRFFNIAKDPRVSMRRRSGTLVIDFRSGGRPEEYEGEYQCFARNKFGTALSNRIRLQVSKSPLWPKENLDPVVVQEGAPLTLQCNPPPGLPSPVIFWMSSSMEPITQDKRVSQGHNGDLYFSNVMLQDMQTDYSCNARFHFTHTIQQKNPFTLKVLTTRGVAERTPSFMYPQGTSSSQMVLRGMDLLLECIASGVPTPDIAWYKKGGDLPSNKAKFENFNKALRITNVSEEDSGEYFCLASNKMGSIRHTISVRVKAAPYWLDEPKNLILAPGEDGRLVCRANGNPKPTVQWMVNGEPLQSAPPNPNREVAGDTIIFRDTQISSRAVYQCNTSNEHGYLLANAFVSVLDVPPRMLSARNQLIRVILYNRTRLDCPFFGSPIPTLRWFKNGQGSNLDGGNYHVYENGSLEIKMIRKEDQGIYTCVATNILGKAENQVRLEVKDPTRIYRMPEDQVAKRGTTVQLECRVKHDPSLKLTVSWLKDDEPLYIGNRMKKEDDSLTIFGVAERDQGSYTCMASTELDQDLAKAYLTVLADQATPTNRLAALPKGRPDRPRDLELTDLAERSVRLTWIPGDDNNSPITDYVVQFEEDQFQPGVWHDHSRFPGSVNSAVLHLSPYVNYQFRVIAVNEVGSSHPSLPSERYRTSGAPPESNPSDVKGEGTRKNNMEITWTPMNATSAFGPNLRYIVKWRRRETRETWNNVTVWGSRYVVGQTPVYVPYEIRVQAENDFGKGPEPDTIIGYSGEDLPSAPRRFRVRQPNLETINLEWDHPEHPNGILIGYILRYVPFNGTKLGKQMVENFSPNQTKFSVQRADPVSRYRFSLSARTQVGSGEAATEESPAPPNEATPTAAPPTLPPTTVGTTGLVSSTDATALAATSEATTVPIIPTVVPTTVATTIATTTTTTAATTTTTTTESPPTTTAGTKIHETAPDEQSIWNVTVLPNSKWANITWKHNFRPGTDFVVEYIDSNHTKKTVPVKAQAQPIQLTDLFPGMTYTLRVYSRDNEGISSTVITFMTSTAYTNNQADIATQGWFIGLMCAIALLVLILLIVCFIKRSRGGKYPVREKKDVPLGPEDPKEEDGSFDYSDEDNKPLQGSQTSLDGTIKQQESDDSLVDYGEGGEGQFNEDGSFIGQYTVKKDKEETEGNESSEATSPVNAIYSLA
Chain of Limbic system-associated membrane protein (Q8BLK3 whole entry): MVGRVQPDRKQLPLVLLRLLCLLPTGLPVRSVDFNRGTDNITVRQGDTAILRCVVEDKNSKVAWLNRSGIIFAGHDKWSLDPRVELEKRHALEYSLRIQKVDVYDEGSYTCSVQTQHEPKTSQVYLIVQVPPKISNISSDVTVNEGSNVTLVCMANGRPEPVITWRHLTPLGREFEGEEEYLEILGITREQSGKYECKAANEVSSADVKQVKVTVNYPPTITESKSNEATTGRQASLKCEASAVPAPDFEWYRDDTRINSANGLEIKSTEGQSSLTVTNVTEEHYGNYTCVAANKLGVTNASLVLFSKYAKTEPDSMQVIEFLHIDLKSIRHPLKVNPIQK
Chain of Monocarboxylate transporter 1 (P53985 whole entry): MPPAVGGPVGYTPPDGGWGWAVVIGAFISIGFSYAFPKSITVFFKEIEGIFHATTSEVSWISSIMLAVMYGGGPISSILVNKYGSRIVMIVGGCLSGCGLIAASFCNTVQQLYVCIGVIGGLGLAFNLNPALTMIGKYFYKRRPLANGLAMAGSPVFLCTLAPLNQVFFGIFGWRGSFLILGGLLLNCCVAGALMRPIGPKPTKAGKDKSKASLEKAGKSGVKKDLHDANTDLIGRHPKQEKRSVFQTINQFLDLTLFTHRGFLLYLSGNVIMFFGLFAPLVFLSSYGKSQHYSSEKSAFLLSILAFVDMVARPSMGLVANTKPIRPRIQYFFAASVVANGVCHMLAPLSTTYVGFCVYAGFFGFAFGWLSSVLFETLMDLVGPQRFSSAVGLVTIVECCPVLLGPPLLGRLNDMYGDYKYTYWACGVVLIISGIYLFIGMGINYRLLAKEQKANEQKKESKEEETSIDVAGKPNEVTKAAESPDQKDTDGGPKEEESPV
Chain of Hemoglobin subunit beta-1 (P02088 whole entry): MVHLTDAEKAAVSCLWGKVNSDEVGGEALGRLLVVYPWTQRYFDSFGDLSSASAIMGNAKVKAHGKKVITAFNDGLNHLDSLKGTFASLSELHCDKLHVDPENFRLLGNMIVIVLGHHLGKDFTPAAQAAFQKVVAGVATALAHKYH
Chain of Lysocardiolipin acyltransferase 1 (Q6UWP7 whole entry): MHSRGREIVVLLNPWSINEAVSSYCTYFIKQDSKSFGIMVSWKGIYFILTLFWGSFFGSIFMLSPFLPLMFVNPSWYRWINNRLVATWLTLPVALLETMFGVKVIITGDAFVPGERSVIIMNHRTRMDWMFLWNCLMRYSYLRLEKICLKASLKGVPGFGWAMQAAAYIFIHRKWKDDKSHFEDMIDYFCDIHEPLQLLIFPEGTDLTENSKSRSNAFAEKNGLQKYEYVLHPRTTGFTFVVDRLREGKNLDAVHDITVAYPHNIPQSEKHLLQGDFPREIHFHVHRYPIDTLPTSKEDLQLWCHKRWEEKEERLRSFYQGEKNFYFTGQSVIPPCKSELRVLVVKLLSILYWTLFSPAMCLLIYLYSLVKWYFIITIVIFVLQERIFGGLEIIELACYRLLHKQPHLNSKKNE
Chain of Non-selective voltage-gated ion channel VDAC2 (P45880 whole entry): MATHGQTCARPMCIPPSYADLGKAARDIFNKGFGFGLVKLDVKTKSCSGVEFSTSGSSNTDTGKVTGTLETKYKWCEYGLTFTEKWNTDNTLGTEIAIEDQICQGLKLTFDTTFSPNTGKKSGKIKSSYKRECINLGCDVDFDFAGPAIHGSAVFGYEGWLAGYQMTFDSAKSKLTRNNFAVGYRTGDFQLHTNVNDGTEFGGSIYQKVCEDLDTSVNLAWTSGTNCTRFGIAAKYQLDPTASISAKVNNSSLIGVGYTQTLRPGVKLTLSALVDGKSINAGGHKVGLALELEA
Chain of Kinesin light chain 2 (O88448 whole entry): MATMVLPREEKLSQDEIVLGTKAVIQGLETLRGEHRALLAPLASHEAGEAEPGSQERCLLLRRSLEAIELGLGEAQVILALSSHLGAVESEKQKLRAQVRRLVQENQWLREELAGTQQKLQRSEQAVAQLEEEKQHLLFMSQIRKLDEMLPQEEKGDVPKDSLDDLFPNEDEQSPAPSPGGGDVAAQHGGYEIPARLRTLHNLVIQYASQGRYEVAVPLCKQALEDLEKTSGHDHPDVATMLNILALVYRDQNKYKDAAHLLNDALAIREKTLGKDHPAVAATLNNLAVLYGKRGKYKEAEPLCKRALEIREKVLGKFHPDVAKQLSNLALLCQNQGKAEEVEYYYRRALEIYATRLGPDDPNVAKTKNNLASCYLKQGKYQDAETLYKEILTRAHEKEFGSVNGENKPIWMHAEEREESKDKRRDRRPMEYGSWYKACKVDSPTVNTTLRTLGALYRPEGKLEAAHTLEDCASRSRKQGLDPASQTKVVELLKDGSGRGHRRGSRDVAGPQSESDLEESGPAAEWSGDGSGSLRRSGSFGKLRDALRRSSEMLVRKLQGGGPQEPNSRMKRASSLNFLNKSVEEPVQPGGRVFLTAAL
Chain of Neuronal pentraxin receptor (Q99J85 whole entry): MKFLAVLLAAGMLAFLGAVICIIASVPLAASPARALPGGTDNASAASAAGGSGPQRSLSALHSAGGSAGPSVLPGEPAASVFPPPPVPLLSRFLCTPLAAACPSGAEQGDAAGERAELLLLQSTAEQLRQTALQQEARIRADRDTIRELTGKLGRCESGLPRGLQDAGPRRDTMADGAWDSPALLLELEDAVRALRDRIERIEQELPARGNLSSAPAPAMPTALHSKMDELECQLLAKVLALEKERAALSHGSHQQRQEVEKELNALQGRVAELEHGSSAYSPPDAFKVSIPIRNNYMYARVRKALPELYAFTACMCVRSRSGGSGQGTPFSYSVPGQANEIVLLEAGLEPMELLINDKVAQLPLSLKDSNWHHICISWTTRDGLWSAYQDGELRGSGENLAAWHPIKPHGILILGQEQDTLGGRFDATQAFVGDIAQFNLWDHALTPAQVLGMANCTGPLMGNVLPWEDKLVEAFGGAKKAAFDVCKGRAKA
Chain of Myosin light chain 6B (Q8CI43 whole entry): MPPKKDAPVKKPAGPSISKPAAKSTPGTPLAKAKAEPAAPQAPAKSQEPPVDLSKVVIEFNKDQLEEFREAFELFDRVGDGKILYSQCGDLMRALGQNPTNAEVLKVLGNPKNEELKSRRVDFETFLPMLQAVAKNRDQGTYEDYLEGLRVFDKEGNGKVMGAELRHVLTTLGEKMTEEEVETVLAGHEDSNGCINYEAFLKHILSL
Chain of Peroxiredoxin-2 (Q61171 whole entry): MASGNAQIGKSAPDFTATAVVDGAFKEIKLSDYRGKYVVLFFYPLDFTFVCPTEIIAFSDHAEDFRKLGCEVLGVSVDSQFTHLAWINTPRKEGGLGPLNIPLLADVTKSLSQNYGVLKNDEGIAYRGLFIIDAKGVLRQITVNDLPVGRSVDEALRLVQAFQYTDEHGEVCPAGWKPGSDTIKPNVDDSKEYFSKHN
Chain of Guanine nucleotide-binding protein G(I)/G(S)/G(O) subunit gamma-5 (P63218 whole entry): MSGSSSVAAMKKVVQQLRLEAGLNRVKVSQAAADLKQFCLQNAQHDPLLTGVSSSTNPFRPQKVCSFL

**Q.** For Alpha-enolase, P17182, which “listed as a hit” value (Gamma-enolase) is on record?
**A.** The value was “yes”.

**Q.** “Beta-soluble NSF attachment protein, P28663” was tested. Which “listed as a hit” value [1] did it give?
**A.** The value was “yes”.

**Q.** How did the “listed as a hit” value (Glutamate receptor 2) turn out when “DOMON domain-containing protein FRRS1L, B1AXV0” was run?
**A.** The value was “yes”.

**Q.** How did the “listed as a hit” value [2] turn out when “Fructose-bisphosphate aldolase A, P05064” was run?
**A.** Its value is “yes”.

**Q.** For “Guanine nucleotide-binding protein G(I)/G(S)/G(T) subunit beta-2, P62879”, which “listed as a hit” value [3] is on record?
**A.** Its value is “yes”.

**Q.** Which “listed as a hit” value [4] does the source give for “Guanine nucleotide-binding protein G(I)/G(S)/G(O) subunit gamma-4, P50153” here?
**A.** The value was “yes”.

**Q.** With “Guanine nucleotide-binding protein G(I)/G(S)/G(O) subunit gamma-5, P63218” as the substance, how does the “listed as a hit” value [5] read?
**A.** Its value is “yes”.

**Q.** How did the “listed as a hit” value [6] turn out when Heat shock protein HSP 90-beta, P08238 was run?
**A.** Its value is “yes”.

**Q.** For Heat shock 70 kDa protein 4L, P48722, which “listed as a hit” value [7] is on record?
**A.** Its value is “yes”.

**Q.** Hemoglobin subunit alpha, P01942 was tested. Which “listed as a hit” value [8] did it give?
**A.** The value was “yes”.

**Q.** With Programmed cell death protein 4, Q53EL6 as the substance, how does the “listed as a hit” value (Histone H2B type 1-H) read?
**A.** Its value is “yes”.

**Q.** Neurocan core protein, P55066 was tested. Which “listed as a hit” value [9] did it give?
**A.** The value was “yes”.

**Q.** With Insulin receptor, P15208 as the substance, how does the “listed as a hit” value [10] read?
**A.** The value was “yes”.

**Q.** “Epidermal growth factor receptor substrate 15-like 1, Q60902” was tested. Which “listed as a hit” value (Intersectin-1) did it give?
**A.** The value was “yes”.

**Q.** For Kinesin light chain 1, O88447, which “listed as a hit” value [11] is on record?
**A.** The value was “yes”.

**Q.** And the “listed as a hit” value (Kinesin light chain 2)?
**A.** The value was “yes”.

**Q.** For “Membrane-associated progesterone receptor component 1, O00264”, which “listed as a hit” value [12] is on record?
**A.** The value was “yes”.

**Q.** And the “listed as a hit” value [13]?
**A.** The value was “yes”.

**Q.** Which “listed as a hit” value [14] does the source give for Rho-associated protein kinase 2, P70336 here?
**A.** The value was “yes”.

**Q.** With “Transport and Golgi organization protein 1 homolog, Q8BI84” as the substance, how does the “listed as a hit” value [15] read?
**A.** Its value is “yes”.

**Q.** How did the “listed as a hit” value [16] turn out when “Microtubule-associated protein 1B, P14873” was run?
**A.** The value was “yes”.

**Q.** With “Mitochondrial import inner membrane translocase subunit TIM14, Q96DA6” as the substance, how does the “listed as a hit” value [17] read?
**A.** The value was “yes”.

**Q.** With “Mitochondrial import inner membrane translocase subunit Tim22, Q9Y584” as the substance, how does the “listed as a hit” value [18] read?
**A.** The value was “yes”.

**Q.** With Basigin, P35613 as the substance, how does the “listed as a hit” value [19] read?
**A.** The value was “yes”.

**Q.** Which “listed as a hit” value (Myosin light chain 6B) does the source give for Myosin-10, Q61879 here?
**A.** Its value is “yes”.

**Q.** What about the “listed as a hit” value (Myosin-14) of the same substance?
**A.** The value was “yes”.

**Q.** What about the “listed as a hit” value (Myosin-9) of the same substance?
**A.** Its value is “yes”.

**Q.** How did the “listed as a hit” value [20] turn out when “Dihydrolipoyl dehydrogenase, mitochondrial, P09622” was run?
**A.** Its value is “yes”.

**Q.** With Contactin-associated protein 1, O54991 as the substance, how does the “listed as a hit” value (Neurofascin) read?
**A.** The value was “yes”.

**Q.** Which “listed as a hit” value [21] does the source give for Neuronal pentraxin-1, Q62443 here?
**A.** The value was “yes”.

**Q.** What does the source list for Septin-7, O55131?
**A.** listed as a hit [22]: yes; listed as a hit (Septin-11): yes; listed as a hit (Septin-6): yes; listed as a hit (Septin-8): yes; listed as a hit (Septin-9): yes

**Q.** With Calreticulin, P27797 as the substance, how does the “listed as a hit” value [23] read?
**A.** Its value is “yes”.

**Q.** With “Splicing factor, proline- and glutamine-rich, Q8VIJ6” as the substance, how does the “listed as a hit” value [24] read?
**A.** Its value is “yes”.

**Q.** For Hexokinase-1, P19367, which “listed as a hit” value [25] is on record?
**A.** Its value is “yes”.

**Q.** With “Non-selective voltage-gated ion channel VDAC2, P45880” as the substance, how does the “listed as a hit” value [26] read?
**A.** Its value is “yes”.

**Q.** How did the “listed as a hit” value [27] turn out when “Nucleosome assembly protein 1-like 1, P28656” was run?
**A.** Its value is “yes”.

**Q.** How did the “listed as a hit” value [28] turn out when “H(+)/Cl(-) exchange transporter 7, P51798” was run?
**A.** Its value is “yes”.

**Q.** Which “listed as a hit” value [29] does the source give for Protein disulfide-isomerase A4, P13667 here?
**A.** Its value is “yes”.

**Q.** With Peroxiredoxin-1, P35700 as the substance, how does the “listed as a hit” value (Peroxiredoxin-2) read?
**A.** The value was “yes”.

**Q.** Peroxiredoxin-1, Q06830 was tested. Which “listed as a hit” value (Peroxiredoxin-4) did it give?
**A.** The value was “yes”.

**Q.** With Catalase, P04040 as the substance, how does the “listed as a hit” value [30] read?
**A.** Its value is “yes”.

**Q.** Phosphoglycerate mutase 2, O70250 was tested. Which “listed as a hit” value [31] did it give?
**A.** Its value is “yes”.

**Q.** Which “listed as a hit” value [32] does the source give for “Plasma membrane calcium-transporting ATPase 1, G5E829” here?
**A.** The value was “yes”.

**Q.** How did the “listed as a hit” value [33] turn out when “ATP-dependent clpX-like chaperone, mitochondrial, O76031” was run?
**A.** Its value is “yes”.

**Q.** “Voltage-gated potassium channel subunit beta-2, P62482” was tested. Which “listed as a hit” value [34] did it give?
**A.** Its value is “yes”.

**Q.** Which “listed as a hit” value (Prefoldin subunit 5) does the source give for Prefoldin subunit 1, O60925 here?
**A.** The value was “yes”.

**Q.** Which “listed as a hit” value [35] does the source give for “Glycerol-3-phosphate dehydrogenase, mitochondrial, P43304” here?
**A.** Its value is “yes”.

**Q.** “Proteasome activator complex subunit 1, P97371” was tested. Which “listed as a hit” value [36] did it give?
**A.** The value was “yes”.

**Q.** For Proteasome subunit alpha type-2, P25787, which “listed as a hit” value [37] is on record?
**A.** Its value is “yes”.

**Q.** With Proteasome subunit alpha type-2, P49722 as the substance, how does the “listed as a hit” value [38] read?
**A.** The value was “yes”.

**Q.** Which “listed as a hit” value [39] does the source give for Proteasome subunit alpha type-4, Q9R1P0 here?
**A.** The value was “yes”.
